Reference: PubChem BioAssay (NCATS)
Several values for one entry are separate records, joined by “and”; a condition that tells them apart may be missing. Equal values may be shown once. Inconclusive results are not listed. Where a call stands in place of a potency, no number is given. Activity calls are given as the source filed them. Unless noted, calls come from the whole dose curve; as a rule, active = well fitted curve in the direction sought with a large enough effect; inconclusive = small, poorly fitted or top-dose-only effect, or another doubt; inactive = no such curve, though single readings can be large; an effect the other way counts as inactive or inconclusive.

Tests used:
[1] = target: Cytochrome P450 1A2 (Homo sapiens) (UniProt P05177); test: p450-cyp1a2 (AID 410; calls by dose curve; note: potency is the fitted concentration of half-maximal effect)
How it was run: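 O-Demethylation of luciferin 6' methyl ether by human CYP1A2 is monitored as luciferase luminescence. Substrate sits at Km (100uM); enzyme is 20nM. Values are scaled to 57 uM furafylline as maximal inhibition.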

[2] = Stat Signaling Pathway (AID 446; active = well fitted curve in either direction with a large enough effect, not every such curve was filed as active;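 note: ME-180 cervical cancer cells given 40 pM IL-6 alongside compound; SIE-controlled beta-lactamase reporter measured as 460/530 nm FRET emission ratio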)
How it was run: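 Overnight-plated ME-180 cells bearing a STAT Inducible Element beta-lactamase reporter; 5 h co-exposure to compound and 40 pM IL-6; values normalized to 300 pM IL-6 and 125 nM JAK inhibitor controls.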

[3] = target: Cytochrome P450 2D6 (Homo sapiens) (UniProt P10635); test: qHTS Assay for Inhibitors and Substrates of Cytochrome P450 2D6 (AID 891); note: potency is the fitted concentration of half-maximal effect; nearly all actives have a fitted effect of over 60% in size
How it was run: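 Luminescent read-out of luciferin formed by 5 nM human CYP2D6 demethylating 30 uM Luciferin-ME EGE (Km level) over 60 min at room temperature after NADPH regeneration addition. Data normalized to full inhibition by 1.43 uM quinidine.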

[4] = target: Peroxisome proliferator-activated receptor delta (Homo sapiens) (UniProt Q03181); test: qHTS assay for small molecule agonists of peroxisome proliferator-activated receptor delta signaling (AID 588534; calls by dose curve)
How it was run: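 Agonist-mode qHTS; reporter cells, 5 hrs 37 C pre-incubation; compound titration, 18 hrs 37 C; CCF4 dye, 2 hrs RT; fluorescence read. EC50/efficacy via Hill fit.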

[5] = MultiTox-Fluor Cytotoxicity Assay - LYMP1-001 - Dead Cells (AID 946); note: potency is the fitted concentration of half-maximal effect
How it was run: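 In this qHTS, 15 uM tetraoctylammonium bromide defined 100% and DMSO defined basal activity. Lymphoblastoid cells (LYMP1-001, 2500 per well) received compound for 16 hr at 37 C before a fluorogenic dead-cell substrate readout at 485/520 nm.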

[6] = MultiTox-Fluor Cytotoxicity Assay - LYMP1-002 - Dead Cells (AID 960); note: nearly all actives have a fitted effect of over 60% in size; note: potency is the fitted concentration of half-maximal effect
How it was run: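 Cells were plated, rested 5 hr, then treated with compound dilution series for 16 hr at 37 C. After adding substrate reagent and 60 min at room temperature, dead-cell protease fluorescence gave concentration-response curves fitted by the Hill equation.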

[7] = Cell Viability - LYMP1-003 - Assay at 24 hr (AID 963)
How it was run: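 Cytotoxicity is scored as a concentration-dependent fall in ATP-linked luciferase signal in human lymphoblastoid LYMP1-003 cells treated 24 hr at 37 C in complete culture medium.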

[8] = Cell Viability - LYMP1-003 - Assay at 40 hr (AID 964); note: series mostly up to about 92 µM; nearly all actives have a fitted effect of over 60% in size
How it was run: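 Luminescent ATP signal (CellTiter-Glo) served as the viability read-out after 40 hr compound treatment of human lymphoblastoid LYMP1-003 cells at 37 C. Decreases in ATP were fitted with the Hill equation to give AC50.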

[9] = target: Estrogen receptor (Homo sapiens) (UniProt P03372); test: qHTS assay for small molecule antagonists of estrogen receptor alpha signaling (AID 588513; active = well fitted curve in the direction sought with a large enough effect in the signal ratio, with a control signal flat, not every such curve was filed as active; the % refers to the signal ratio)
How it was run: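 ER-alpha-UAS-bla GripTite HEK 293 cells in 2% charcoal/dextran-treated FBS medium; compounds titrated (1:2, duplicate), then stimulated with 0.5 nM 17-beta-estradiol for 18 h at 37C. CCF4 beta-lactamase fluorescence; Hill-fit IC50 and efficacy.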

[10] = target: Peroxisome proliferator-activated receptor gamma (Homo sapiens) (UniProt P37231); test: qHTS assay for small molecule agonists of peroxisome proliferator-activated receptor gamma signaling (AID 588536; active = well fitted curve in the direction sought with a large enough effect in the signal ratio, with a control signal flat, not every such curve was filed as active; the % refers to the signal ratio)
How it was run: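 Using GeneBLAzer HEK293 cells, response was quantified by CCF4 fluorescence and normalized between basal DMSO (0%) and rosiglitazone 2 uM (100%); curves yielded half-maximal stimulation concentration and efficacy.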

[11] = target: Peroxisome proliferator-activated receptor gamma (Homo sapiens) (UniProt P37231); test: qHTS assay for small molecule antagonists of peroxisome proliferator-activated receptor gamma signaling (AID 588537; active = well fitted inhibition curve with a large enough effect in the signal ratio, with a control signal flat, not every such curve was filed as active; the % refers to the signal ratio;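 note: reporter cells co-stimulated with 50 nM rosiglitazone agonist during compound treatment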)
How it was run: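 Compounds are tested as concentration series for inhibition of rosiglitazone-driven (50 nM) reporter expression in GeneBLAzer PPAR-gamma-UAS-bla HEK293 cells. After 16 h at 37 C, CCF4 substrate is added for 2 h at room temperature and blue/green fluorescence is measured.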

[12] = target: Vitamin D3 receptor (Homo sapiens) (UniProt P11473); test: qHTS assay for small molecule antagonists of vitamin D receptor signaling (AID 588541; calls by dose curve;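 note: receptor activated by calcitriol during compound treatment; series mostly up to about 77 µM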)
How it was run: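 VDR-UAS-bla HEK293T cells (2000/well, 2% charcoal-stripped FBS) were treated with titrated compounds plus 1-alpha,25-dihydroxyvitamin D3 (50 nM or 3 nM final) for 16 h at 37 C. CCF4 beta-lactamase fluorescence was read; Hill fits gave IC50.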

[13] = qHTS assay for small molecule antagonists of retinoid X receptor alpha signaling (AID 588546; active = well fitted inhibition curve with a large enough effect in the signal ratio, with a control signal flat, not every such curve was filed as active; the % refers to the signal ratio; note: potency is the fitted concentration of half-maximal effect;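 for max response: cells stimulated with 9-cis-retinoic acid as agonist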); details: HEK293T RXRa-UAS-bla, beta-lactamase ratio, antagonist mode; measured here: W530 green channel, cytotoxicity proxy
How it was run: (§1)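 Beta-lactamase reporter inhibition, read as CCF4 fluorescence ratio (ex 405, em 460/530 nm) after 2 h at RT. HEK293T UAS-bla cells, 2500/well, were stimulated with 9-cis-RA at 500 or 100 nM final alongside test compound for 18 h at 37 C.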

[14] = target: Retinoic acid receptor RXR-alpha (Homo sapiens) (UniProt P19793); test: as above; details: HEK293T RXRa-UAS-bla, beta-lactamase ratio, antagonist mode
How it was run: as §1

[15] = target: Thyroid hormone receptor beta (Homo sapiens) (UniProt P10828); test: qHTS assay for small molecule antagonists of thyroid hormone receptor beta signaling (AID 588547; active = well fitted inhibition curve with a large enough effect in the signal ratio, with a control signal flat, not every such curve was filed as active; the % refers to the signal ratio;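 note: cells stimulated with 0.4 nM T3 agonist during compound exposure; series mostly up to about 77 µM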); details: TR-UAS-bla HEK293, beta-lactamase ratio, antagonist mode, 18 h
How it was run: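 TR-UAS-bla GripTite HEK293 cells in 2% charcoal/dextran FBS medium were preincubated 4 h at 37 C, given compound (0.59 nM to 92 uM) plus 0.4 nM T3 (final) for 18 h, then CCF4 for 2 h at RT; Hill fit gave IC50.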

[16] = target: Voltage-gated inwardly rectifying potassium channel KCNH2 (Homo sapiens) (UniProt Q12809); test: qHTS Assay for Small Molecule Inhibitors of the Human hERG Channel Activity (AID 588834);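 note: lower thallium flux fluorescence means stronger hERG block; nearly all actives have a fitted effect of over 50% in size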; note: potency is the fitted concentration of half-maximal effect
How it was run: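 Thallium serves as surrogate for K+ influx through BacMam-delivered hERG in U2OS cells. Compounds are added for about 10 minutes after dye loading; stimulation buffer then starts flux, monitored kinetically on FDSS.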

[17] = qHTS assay for small molecule disruptors of the mitochondrial membrane potential - 1 hr assay (AID 651754; calls by dose curve; note: nearly all actives have a fitted effect of over 35% in size; note: potency is the fitted concentration of half-maximal effect)
How it was run: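 Loss of mitochondrial potential shifts the cationic dye from red mitochondrial aggregates to green cytoplasmic monomers. Cells (HepG2) are treated with compound for 1 hr before a 30 min dye incubation at 37C.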

[18] = qHTS for differential inhibitors of proliferation of Plasmodium falciparum line W2 (AID 1883); details: Potency: Plasmodium falciparum W2 proliferation inhibition;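 note: potency is the fitted concentration of half-maximal effect; parasites grown with compound for 72 h before lysis and staining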
[19] = target: Arylsulfatase A (Homo sapiens) (UniProt P15289); test: qHTS screen for enhancers of Arylsulfatase A (ASA1): LOPAC Validation Assay (AID 720538)
How it was run: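 SV40-transformed fibroblasts from an MLD patient (ASA-I179S) were treated with compound for 48 h at 37 C. They were then lysed with 0.5 mM pNCS substrate (final) for 14 h at room temperature and stopped with NaOH; signal read by fluorescence (Ex 525/Em 598 nm), with increase denoting enhanced activity.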

[20] = qHTS Assay for Identification of Small Molecule Antagonists for Thrombopoietin (TPO) Signaling Pathway (AID 918); details: TPO-dependent cell signaling reporter, antagonist mode; note: potency is the fitted concentration of half-maximal effect; nearly all actives have a fitted effect of over 60% in size
How it was run: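 Inhibitors of TPO signaling are sought by stimulating IL-3-starved murine Ba/F3 cells (human TPO receptor, Glycoprotein IIb-driven luciferase) with TPO at its EC50 of 26 pM alongside compound. After 24 hrs at 37 C, reporter luminescence is measured.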

Cytochrome P450 2D6 (Homo sapiens), sequence (P10635 whole entry, looked up): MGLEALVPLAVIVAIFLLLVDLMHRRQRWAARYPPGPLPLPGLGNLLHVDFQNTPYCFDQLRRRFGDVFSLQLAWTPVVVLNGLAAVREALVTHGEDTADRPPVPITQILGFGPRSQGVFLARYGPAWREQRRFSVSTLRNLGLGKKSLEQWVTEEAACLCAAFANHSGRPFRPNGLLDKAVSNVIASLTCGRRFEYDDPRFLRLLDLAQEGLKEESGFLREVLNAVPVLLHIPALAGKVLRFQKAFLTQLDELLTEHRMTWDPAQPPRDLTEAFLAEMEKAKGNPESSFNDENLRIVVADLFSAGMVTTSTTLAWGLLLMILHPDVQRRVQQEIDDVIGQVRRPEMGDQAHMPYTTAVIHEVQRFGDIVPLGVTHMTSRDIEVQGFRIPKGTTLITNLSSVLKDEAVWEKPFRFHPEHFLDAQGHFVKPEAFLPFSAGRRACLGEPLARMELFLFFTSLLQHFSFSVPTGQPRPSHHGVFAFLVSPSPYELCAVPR
Peroxisome proliferator-activated receptor gamma (Homo sapiens), sequence (P37231 whole entry, looked up): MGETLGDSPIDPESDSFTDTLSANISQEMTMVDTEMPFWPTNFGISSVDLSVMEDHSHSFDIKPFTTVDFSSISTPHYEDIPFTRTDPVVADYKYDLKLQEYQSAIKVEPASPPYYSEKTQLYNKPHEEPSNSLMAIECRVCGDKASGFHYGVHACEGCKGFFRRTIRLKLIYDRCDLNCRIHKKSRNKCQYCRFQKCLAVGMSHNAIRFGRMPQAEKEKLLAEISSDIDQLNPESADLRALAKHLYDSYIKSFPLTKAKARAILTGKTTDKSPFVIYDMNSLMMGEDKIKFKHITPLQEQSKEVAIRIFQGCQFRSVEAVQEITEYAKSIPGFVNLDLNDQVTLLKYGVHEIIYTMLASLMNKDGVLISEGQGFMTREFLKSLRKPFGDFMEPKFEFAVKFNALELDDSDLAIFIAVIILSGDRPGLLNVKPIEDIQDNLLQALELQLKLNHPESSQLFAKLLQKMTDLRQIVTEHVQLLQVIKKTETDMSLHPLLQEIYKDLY
Thyroid hormone receptor beta (Homo sapiens), sequence (P10828 whole entry, looked up): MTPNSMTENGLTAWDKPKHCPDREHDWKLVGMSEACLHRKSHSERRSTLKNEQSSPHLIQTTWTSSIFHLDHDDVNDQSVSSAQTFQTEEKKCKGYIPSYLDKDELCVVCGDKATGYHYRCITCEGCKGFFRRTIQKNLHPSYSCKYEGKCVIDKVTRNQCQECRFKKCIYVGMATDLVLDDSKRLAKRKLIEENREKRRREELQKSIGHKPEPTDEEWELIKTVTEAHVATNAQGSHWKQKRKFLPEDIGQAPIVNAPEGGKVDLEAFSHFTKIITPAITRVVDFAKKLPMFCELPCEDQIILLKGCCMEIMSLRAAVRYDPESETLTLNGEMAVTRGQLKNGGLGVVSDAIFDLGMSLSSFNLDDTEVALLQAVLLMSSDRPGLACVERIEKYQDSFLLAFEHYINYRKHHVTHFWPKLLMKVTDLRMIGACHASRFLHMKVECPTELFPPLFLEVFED
Retinoic acid receptor RXR-alpha (Homo sapiens), sequence (P19793 whole entry, looked up): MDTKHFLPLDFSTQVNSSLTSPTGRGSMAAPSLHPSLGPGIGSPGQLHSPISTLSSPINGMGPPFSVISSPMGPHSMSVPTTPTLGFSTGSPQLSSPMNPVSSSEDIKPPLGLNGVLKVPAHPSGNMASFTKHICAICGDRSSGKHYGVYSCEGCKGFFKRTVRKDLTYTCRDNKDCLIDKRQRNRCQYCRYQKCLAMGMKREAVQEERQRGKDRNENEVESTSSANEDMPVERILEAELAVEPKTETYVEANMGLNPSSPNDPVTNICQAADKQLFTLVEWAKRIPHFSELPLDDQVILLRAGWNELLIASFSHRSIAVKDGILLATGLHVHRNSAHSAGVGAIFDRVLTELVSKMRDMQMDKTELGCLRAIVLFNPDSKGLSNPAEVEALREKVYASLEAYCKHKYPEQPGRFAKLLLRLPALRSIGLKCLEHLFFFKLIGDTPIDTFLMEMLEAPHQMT
Arylsulfatase A (Homo sapiens), sequence (P15289 whole entry, looked up): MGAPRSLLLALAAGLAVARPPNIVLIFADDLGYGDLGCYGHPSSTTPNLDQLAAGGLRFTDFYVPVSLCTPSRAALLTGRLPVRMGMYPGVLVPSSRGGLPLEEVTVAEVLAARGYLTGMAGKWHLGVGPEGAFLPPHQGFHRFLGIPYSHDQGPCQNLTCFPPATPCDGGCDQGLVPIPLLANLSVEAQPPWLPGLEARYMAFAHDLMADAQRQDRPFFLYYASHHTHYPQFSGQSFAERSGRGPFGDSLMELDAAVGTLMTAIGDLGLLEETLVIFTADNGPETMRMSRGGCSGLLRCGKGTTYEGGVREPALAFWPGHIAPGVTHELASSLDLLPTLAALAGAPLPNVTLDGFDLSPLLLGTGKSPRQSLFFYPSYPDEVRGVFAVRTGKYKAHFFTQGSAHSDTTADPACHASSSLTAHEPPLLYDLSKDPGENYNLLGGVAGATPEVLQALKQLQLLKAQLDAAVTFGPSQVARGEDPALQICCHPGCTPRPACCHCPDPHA
Peroxisome proliferator-activated receptor delta (Homo sapiens), sequence (Q03181 whole entry, looked up): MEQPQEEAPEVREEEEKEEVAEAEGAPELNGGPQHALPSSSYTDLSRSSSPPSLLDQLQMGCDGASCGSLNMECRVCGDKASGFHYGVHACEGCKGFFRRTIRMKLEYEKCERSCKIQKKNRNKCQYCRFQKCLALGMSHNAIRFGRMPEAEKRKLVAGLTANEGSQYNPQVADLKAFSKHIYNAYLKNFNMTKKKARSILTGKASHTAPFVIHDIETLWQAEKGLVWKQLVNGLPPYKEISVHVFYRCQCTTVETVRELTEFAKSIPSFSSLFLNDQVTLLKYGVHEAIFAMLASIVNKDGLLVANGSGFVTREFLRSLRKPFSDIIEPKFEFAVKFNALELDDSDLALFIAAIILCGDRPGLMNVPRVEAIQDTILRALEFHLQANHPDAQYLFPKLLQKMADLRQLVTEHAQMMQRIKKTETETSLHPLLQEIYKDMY
Estrogen receptor (Homo sapiens), sequence (P03372 whole entry, looked up): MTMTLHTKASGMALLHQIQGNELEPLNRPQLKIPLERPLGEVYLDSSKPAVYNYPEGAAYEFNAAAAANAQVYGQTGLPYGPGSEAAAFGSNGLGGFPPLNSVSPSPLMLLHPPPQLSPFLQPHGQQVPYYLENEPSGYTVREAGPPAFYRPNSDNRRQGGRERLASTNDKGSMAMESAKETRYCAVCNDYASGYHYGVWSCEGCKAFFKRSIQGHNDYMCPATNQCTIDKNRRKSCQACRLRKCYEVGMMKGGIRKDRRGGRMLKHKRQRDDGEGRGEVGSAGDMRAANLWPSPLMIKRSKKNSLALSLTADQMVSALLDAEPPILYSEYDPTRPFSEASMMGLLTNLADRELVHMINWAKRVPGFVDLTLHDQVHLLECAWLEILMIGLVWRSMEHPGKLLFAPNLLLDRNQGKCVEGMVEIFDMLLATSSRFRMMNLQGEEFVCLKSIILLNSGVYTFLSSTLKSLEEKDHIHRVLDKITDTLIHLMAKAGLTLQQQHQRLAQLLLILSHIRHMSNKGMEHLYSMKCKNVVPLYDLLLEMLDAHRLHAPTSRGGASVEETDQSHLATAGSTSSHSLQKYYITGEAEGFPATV
Vitamin D3 receptor (Homo sapiens), sequence (P11473 whole entry, looked up): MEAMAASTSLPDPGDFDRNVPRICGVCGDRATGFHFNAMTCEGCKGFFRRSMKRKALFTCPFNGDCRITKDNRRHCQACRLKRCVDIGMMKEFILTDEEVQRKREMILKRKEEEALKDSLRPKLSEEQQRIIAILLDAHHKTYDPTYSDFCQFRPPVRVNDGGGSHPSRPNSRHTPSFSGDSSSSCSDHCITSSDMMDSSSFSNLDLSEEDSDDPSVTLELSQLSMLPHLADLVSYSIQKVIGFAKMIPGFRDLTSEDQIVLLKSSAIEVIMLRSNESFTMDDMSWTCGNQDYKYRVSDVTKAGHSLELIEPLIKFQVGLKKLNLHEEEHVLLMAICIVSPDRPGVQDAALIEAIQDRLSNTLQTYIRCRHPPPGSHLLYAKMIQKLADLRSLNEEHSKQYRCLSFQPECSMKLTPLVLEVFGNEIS
Cytochrome P450 1A2 (Homo sapiens), sequence (P05177 whole entry, looked up): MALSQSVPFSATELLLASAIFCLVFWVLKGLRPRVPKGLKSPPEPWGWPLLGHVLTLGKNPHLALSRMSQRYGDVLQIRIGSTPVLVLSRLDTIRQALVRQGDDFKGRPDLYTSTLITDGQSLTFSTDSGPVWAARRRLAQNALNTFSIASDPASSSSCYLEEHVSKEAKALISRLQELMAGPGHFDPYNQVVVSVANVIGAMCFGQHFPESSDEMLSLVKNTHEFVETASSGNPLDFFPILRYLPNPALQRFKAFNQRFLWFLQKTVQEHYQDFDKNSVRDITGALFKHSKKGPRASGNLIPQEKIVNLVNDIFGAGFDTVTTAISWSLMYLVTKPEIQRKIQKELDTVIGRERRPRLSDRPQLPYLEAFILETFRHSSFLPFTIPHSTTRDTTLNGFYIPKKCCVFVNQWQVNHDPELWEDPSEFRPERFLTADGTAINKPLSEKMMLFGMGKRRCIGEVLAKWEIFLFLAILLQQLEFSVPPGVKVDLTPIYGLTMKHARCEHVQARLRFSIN

CN(C)Cc1c[nH]c2ccccc12
Potency [1]: inactive | outcome [2]: inactive | Potency [3]: 158 nM (active) and 10 µM (active)

CCCCCCCCCC(=O)O
Potency [4]: inactive

Cc1ccccc1O
Potency [5]: inactive | Potency [6]: inactive | outcome [7]: inactive | Potency [8]: inactive | Potency [9]: inactive | Potency [4]: inactive | outcome [10]: inactive | Potency [11]: inactive | outcome [12]: inactive | max response [13]: -8.36% and -9.93% | max response [14]: -5.98% (inactive) and 4.44% (inactive) | activity change % (negative = inhibition) [15]: -12.9% (inactive) and -0.275% (inactive) | Potency [16]: inactive | Potency [17]: inactive

CC(=O)[C@H]1CC[C@H]2[C@@H]3CCC4=CC(=O)CC[C@]4(C)[C@H]3CC[C@]12C
Potency [5]: 50.1 µM (active) | Potency [6]: 10 µM (active) | outcome [7]: inactive | Potency [8]: inactive | Potency [18]: 7.94 µM (active) | Potency [9]: inactive | outcome [10]: inactive | Potency [11]: inactive | outcome [12]: inactive | max response [13]: 1.42% | Potency [14]: 35.5 µM (active) | activity change % (negative = inhibition) [15]: -26.1% (inactive) | Potency [17]: 11.9 µM (active) | Potency [19]: inactive

CC(C)COC(=O)OCN1C(=O)CN(CCN2CC(=O)N(COC(=O)OCC(C)C)C(=O)C2)CC1=O
Potency [20]: 251 nM (active) | Potency [19]: inactive

OC1(c2ccc(Cl)cc2)CCN(Cc2c[nH]c3ccccc23)CC1
Potency [3]: 316 nM (active) | Potency [20]: 10000 nM (active) | Potency [18]: 3.98 µM (active) | Potency [16]: 0.794 µM (active)

Clc1ccc(COC(Cn2ccnc2)c2ccc(Cl)cc2Cl)c(Cl)c1 (stereo not drawn)
outcome [2]: inactive

CCCOc1ccc2[nH]cc(C3=CCNCC3)c2n1
Potency [1]: 0.126 µM (active)

CNCC[C@H](Oc1ccc(C(F)(F)F)cc1)c1ccccc1
Potency [20]: 12.6 µM (active) and 10 µM (active) | Potency [18]: 4.47 µM (active) | Potency [19]: inactive
